# How the values were obtained:
# Conditions in all cases: Compound Concentration (nM):1000
# TXK = tested on: TXK
# [1] = tested on: TYK2(JH1domain-catalytic)
# [2] = tested on: TYK2(JH2domain-pseudokinase)
# TYRO3 = tested on: TYRO3
# ULK1 = tested on: ULK1
# ULK2 = tested on: ULK2
# ULK3 = tested on: ULK3
# VEGFR2 = tested on: T1, VEGFR2
# T1 construct: gene KDR
# VPS34 = tested on: T2, VPS34
# T2 construct: gene PIK3C3
# VRK2 = tested on: VRK2
# WEE1 = tested on: WEE1
# WEE2 = tested on: WEE2
# WNK1 = tested on: WNK1
# WNK2 = tested on: WNK2
# WNK3 = tested on: WNK3
# WNK4 = tested on: WNK4
# YANK1 = tested on: T3, YANK1
# T3 construct: gene STK32A
# YANK2 = tested on: T4, YANK2
# T4 construct: gene STK32B
# YANK3 = tested on: T5, YANK3
# T5 construct: gene STK32C
# YES = tested on: T6, YES
# T6 construct: gene YES1
# 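Also: KINOMEscan scanMAX binding as percent activity remaining versus control; lower means stronger binding.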
SMILES,Percent Control (TXK),Percent Control [1],Percent Control [2],Percent Control (TYRO3),Percent Control (ULK1),Percent Control (ULK2),Percent Control (ULK3),Percent Control (VEGFR2),Percent Control (VPS34),Percent Control (VRK2),Percent Control (WEE1),Percent Control (WEE2),Percent Control (WNK1),Percent Control (WNK2),Percent Control (WNK3),Percent Control (WNK4),Percent Control (YANK1),Percent Control (YANK2),Percent Control (YANK3),Percent Control (YES)
COC(=O)Nc1nc2ccc(Oc3ccc(NC(=O)Nc4cc(C(F)(F)F)ccc4F)cc3)cc2s1.Cl [GW693917A],77%,100%,100%,71%,62%,84%,78%,13%,76%,73%,87%,100%,76%,100%,100%,67%,100%,100%,94%,51%
COc1ccc2c(-c3ccnc(Nc4cccc(OC(F)(F)F)c4)n3)cnn2n1 [GW810372X],67%,98%,75%,100%,100%,100%,100%,73%,29%,95%,100%,100%,100%,61%,90%,100%,100%,100%,100%,100%
CCn1c(-c2nonc2N)nc2c(C#CC(C)(C)O)nc(OCCNC)cc21.Cl [GSK949675],100%,95%,95%,100%,88%,100%,94%,83%,100%,67%,92%,100%,100%,100%,100%,51%,87%,89%,100%,100%
COc1ccccc1-c1cc(/C=C2\C(=O)Nc3ncc(Br)cc32)cc(Br)c1O [GW442130X],100%,76%,100%,100%,85%,100%,78%,100%,77%,89%,100%,100%,100%,100%,98%,100%,92%,94%,100%,100%
COc1ccc2[nH]c3c4[nH]c5ccc(OC)cc5c4c4c(c3c2c1)C(=O)NC4=O [GW296115X],100%,87%,84%,71%,100%,87%,43%,59%,80%,98%,53%,87%,91%,66%,92%,88%,69%,97%,84%,73%
O=C(Nc1n[nH]c2nc(-c3ccc(O)cc3)c(Br)cc12)C1CC1 [SB-725317],100%,52%,100%,100%,100%,100%,100%,57%,100%,100%,100%,100%,84%,98%,100%,98%,100%,100%,100%,100%
COc1cc(N2CCN(C(C)C)CC2)ccc1Nc1nc(Nc2ccc(F)cc2C(=O)NC[C@@H](O)CO)c2cc[nH]c2n1 [GSK1392956A],92%,100%,100%,74%,65%,77%,100%,100%,82%,68%,96%,100%,92%,100%,100%,69%,100%,100%,100%,99%
COc1cc2ncnc(Nc3ccc4c(cnn4Cc4ccccc4)c3)c2cc1OC.Cl [GW282449A],100%,100%,100%,51%,74%,100%,100%,79%,100%,100%,100%,100%,94%,100%,100%,100%,100%,100%,100%,67%
COc1cccc(-c2c[nH]c3c(N/N=C/c4ccncc4)ncnc23)c1 [GW814408X],100%,19%,0.1%,100%,100%,91%,68%,61%,65%,100%,100%,98%,96%,75%,99%,100%,90%,100%,100%,61%
COc1ccc(COc2ccc(Cc3cnc(N)nc3N)cc2OC)cc1 [GW632580X],90%,100%,100%,71%,90%,90%,96%,85%,67%,81%,98%,83%,98%,84%,92%,82%,100%,100%,100%,82%

# — article PMC7826789 (International Journal of Molecular Sciences, 2021)
